A word on the AC50: it is the concentration at which the activity in the assay is half-maximal.

Where “and” joins values, the source holds several entries; their conditions need not be identical. Equal entries are not always repeated. More than one record can exist for a structure, and the calls need not agree. Calls of active or inactive are those of the source. The calls were made as follows: active = hit-call score of the fitted dose curve at least 0.9, where 1 is the maximum; inactive = score below 0.9.

A short description of this assay: CCTE_Shafer_MEA_dev_network_spike_peak: CCTE's Neural Network Formation Assay for Mean Number of Electrodes in Network Spike, Shafer Lab (AID 2284049). On the procedure:
CCTE_Shafer_MEA_dev assay is conducted using Axion Biosystems 48 well microelectrode array (MEA) plates and Maestro recording system. Each well of the MEA plate contains a grid of 16 microelectrodes embedded in the culture surface. Electrically active cells, such as neurons, can be cultured over the electrodes, and electrical activity in these cells can be recorded extracellularly. The spontaneous firing of neurons is captured from each electrode on a microsecond timescale providing both temporally and spatially precise data. […] The CCTE_Shafer_MEA_dev assay uses primary cultures of rat cortical neurons. Recordings are made on days post-plating 5, 7, 9 and 12. As these cultures mature over time, neural networks develop functional activity and form cohesive networks in which electrical activity can be highly coordinated. CCTE_Shafer_MEA_dev_network_spike_peak is 1 of 19 assay components of the CCTE_Shafer_MEA_dev assay. It measures the average number of electrodes participating at the peak of a network spike (the peak of a temporally-clustered group of action potential firing across multiple electrodes) during a recording in a microelectrode array (MEA) using Axion Biosystems Maestro 768 channel amplifier with the AxIS adaptive spike detector. To collapse across multiple recordings made on days post-plating 5, 7, 9 and 12, the trapezoidal area-under-the-curve of the component is calculated.Data from the assay component CCTE_Shafer_MEA_dev_network_spike_peak was analyzed into 1 assay endpoint. This assay endpoint, CCTE_Shafer_MEA_dev_network_spike_peak, was analyzed in the negative analysis fitting direction relative to DMSO as the negative control and baseline of activity. Using a type of functional reporter, gain or loss-of-signal activity can be used to understand electrical activity.
On the day prior to culture, each well was coated thoroughly with 150 uL of 0.05% polyethyleneimine (PEI, Sigma Cat P3143) in 50 mM HEPES (Sigma Cat H7523) at a pH of 8. The plate was incubated at 37C for one hour. PEI was rinsed out with 500 uL of sterile water three times. Plates were stored at 4C until the day of culture. This culture was plated at a seeding density of 1.5 x 10^5 cells/well on a 48-well MEA plate, prepared as described above. Cells were administered via a 25 uL media/laminin ([…]; Sigma Cat L2020-1MG) drop directly onto the microelectrode array, as adding the cells with the laminin results in better attachment than pre-coating with laminin. After 2 hours, an additional 475 uL of cortical media was added and the cells returned to the incubator. Exposure starts at day 0 of plating and is continued over twelve days of network development until the experiment is terminated. Cells are fed with fresh medium on DIV 5 and 9, following the recordings on those days. The entire volume of media in the well is exchanged and any vehicle or compound treatment is renewed. Complete details are found in OP-NHEERL/ISTD/SBB/TJS/2015-03-r0 (available on request, email shafer.tim@epa.gov). Measurement of the electrical activity is non-invasive, and recordings can be made from the same plate over multiple different days of the culture. In cortical neurons, this allows for the measurement of extracellular action potentials over the period during which networks form in the MEA plate.
Consider `CCOP(=S)(OCC)Oc1ccc2c(C)c(Cl)c(=O)oc2c1`, for which the AC50 was 50 µM (active).
In the case of `CCCSP(=O)(OCC)Oc1ccc(Br)cc1Cl` (stereo not given), the compound was classed as inactive.
Take `CSC1=N[C@@](C)(c2ccccc2)C(=O)N1Nc1ccccc1`: the call was inactive.
As for `CCOP(=O)(SC(C)CC)N1CCSC1=O` (stereo not given), the result was inactive.
As for `CCOP(=S)(OCC)Oc1ccc([N+](=O)[O-])cc1`, the compound was classed as inactive.
Take `COP(=O)(OC)C(O)C(Cl)(Cl)Cl` (stereo not given): the AC50 was 75.4 µM (active) and 15 µM (active).
`CCOP(=S)(OCC)SCCSCC`: the call was inactive.
`CC(C)[C@H](C(=O)O[C@H](C#N)c1cccc(Oc2ccccc2)c1)c1ccc(Cl)cc1`: the AC50 is 4.07 µM (active).
As to `C=C(C)[C@H]1Cc2c(ccc3c2O[C@@H]2COc4cc(OC)c(OC)cc4[C@@H]2C3=O)O1`, the AC50 was 24.9 nM (active) and 16.5 nM (active).
On the same count and under the same terms, then `CN(C)[C@@H]1C(=O)C(C(N)=O)=C(O)[C@@]2(O)C(=O)C3=C(O)c4c(O)cccc4[C@@](C)(O)[C@H]3[C@H](O)[C@@H]12`, with 50 µM (active).
Turning to `CC(C)N(C(=O)SCC(Cl)=C(Cl)Cl)C(C)C`, the AC50 was 15 µM (active).
Take `CON=C(C(=O)OC)c1ccccc1CON=C(C)c1cccc(C(F)(F)F)c1`: the AC50 is 871 nM (active) and 742 nM (active).
For the compound `COP(=O)(OC)OC(Br)C(Cl)(Cl)Br` (stereo not given), the AC50 is 9.05 µM (active) and 11.9 µM (active).
For the compound `CCOP(=S)(OCC)Oc1cc(C)nc(C(C)C)n1`, the AC50 was 50 µM (active) and the call was inactive.
As for `CCOP(=O)(OCC)Oc1cc(C)nc(C(C)C)n1`, the compound was classed as inactive.
Regarding `CCCSP(=O)(OCC)SCCC`, the AC50 was 50 µM (active) and 29.9 µM (active).
Turning to `CN1COCN(Cc2cnc(Cl)s2)C1=N[N+](=O)[O-]`, the compound was called inactive.
Regarding `CCCCSP(=O)(SCCCC)SCCCC`, the half-maximal activity concentration (AC50) is 31.8 µM (active) and 16 µM (active).
Turning to `CCOC(=O)CC(SP(=O)(OC)OC)C(=O)OCC` (stereo not given), the call was inactive.
`CCOP(=O)(NC(C)C)Oc1ccc(SC)c(C)c1` (stereo not given): the compound was classed as inactive and the AC50 was 51 µM (active).
On to `CCOP(=S)(OCC)OC(Cl)C(Cl)(Cl)Cl` (stereo not given), for which the concentration at half-maximal activity (AC50) was 50 µM (active) and 20.2 µM (active).
For the compound `S=C1NCCN1`, the compound was called inactive.
With `C[N+]1(C)CCCCC1`, the concentration at half-maximal activity (AC50) is 15 µM (active).
For `CC[C@H](C)[C@H]1O[C@]2(C=C[C@@H]1C)C[C@@H]1C[C@@H](C/C=C(\C)[C@@H](O[C@H]3C[C@H](OC)[C@@H](O[C@H]4C[C@H](OC)[C@@H](NC)[C@H](C)O4)[C@H](C)O3)[C@@H](C)/C=C/C=C3\CO[C@@H]4[C@H](O)C(C)=C[C@@H](C(=O)O1)[C@]34O)O2`, the AC50 was 106 nM (active) and 9.12 nM (active).
As to `CC(Oc1cccc(Cl)c1)C(=O)O` (stereo not given), the call was inactive.
As for `C#CCC1=C(C)C(OC(=O)C2C(C=C(C)C)C2(C)C)CC1=O` (stereo not given), the compound was called inactive.
`CC(C)=CC1C(C(=O)OCN2C(=O)C3=C(CCCC3)C2=O)C1(C)C` (stereo not given): the AC50 was 1.98 µM (active).
Take `CC(=NC#N)N(C)Cc1ccc(Cl)nc1`: the compound was classed as inactive.
On to `CCOP(=S)(Oc1cnc(C(C)(C)C)nc1)OC(C)C` (stereo not given), for which the half-maximal activity concentration (AC50) was 85.8 µM (active) and 13 µM (active).
Take `COP(=O)(NC(C)=O)SC` (stereo not given): the compound was classed as inactive.
In the case of `O=[N+]([O-])c1cc(C(F)(F)F)c(Cl)c([N+](=O)[O-])c1Nc1ncc(C(F)(F)F)cc1Cl`, the AC50 was 1.06 µM (active).
Same read-out and setting: then `C[Si](Cn1cncn1)(c1ccc(F)cc1)c1ccc(F)cc1`, with 4.71 µM (active).
As to `CC1=NNC(=O)N(/N=C/c2cccnc2)C1`, the result was inactive.
